Source: PubChem BioAssay
Activity calls are given as the source filed them.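 Rule for the calls, unless noted: active = NADPH fluorescence slope more negative than the mean of all samples by about 3 SD, 99.7% confidence; inactive = the rest.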

What was measured:
[1] = inhibitors of TNFa-induced NFkB p65 translocation, primary screen, imaging, HUVEC, MLSMR starter and 10KST1 sets (AID 438;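 active = inhibition above 20% together with a positive visual image hit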;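 note: compound added about 3h40 before a 20 min TNFalpha stimulation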;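 for inhibition: signal is the nuclear over cytoplasmic p65 intensity ratio per well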); settings: HUVEC TNFa-induced p65 nuclear translocation; cell count: measured here: nuclei count (cytotoxicity indicator), at 2.08 µM; inhibition: at 2 µM, stronger effect = higher value, 0% TNFa-plus-vehicle, 100% no-TNFa wells
[2] = reduction of polyQ htt aggregates in cells – imaging, exon1htt(103Q)mCFP cells, high-content imaging, primary screen (AID 483;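 active = visual image review flags a hit and inhibition of aggregation exceeds 20%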;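 note: compound exposure lasted 3 days before fixation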;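 for nuclei count: percent of the per-plate median nuclei count of sample wells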); settings: exon1htt(103Q)mCFP cell line, aggregate imaging, at 2 µM; inhibition of aggregation: stronger effect = higher value; nuclei count: measured here: cell count, toxicity
[3] = endothelial E-selectin expression blockers – imaging, HUVEC, immunofluorescence, MLSMR starter and 10KST1 sets, primary screen (AID 487;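 active = visually confirmed hit in the image check and inhibition above 20%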;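 for inhibition: signal is fraction of cell area covered by stained E-selectin grains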;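 for nuclei count: 100% = median nuclei count of all wells on the same plate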); settings: HUVEC TNFalpha-induced E-selectin immunofluorescence imaging, at 2 µM; inhibition: stronger effect = higher value; nuclei count: measured here: cell number, toxicity
[4] = target: Voltage-gated potassium channel subunit beta-2 (Rattus norvegicus) (UniProt P62483); assay: inhibitors of rat Kvbeta2 reductase activity – biochemical, NADPH fluorescence, primary screen (AID 622;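 active = fluorescence slope higher than the sample average by over 3 SD, cut at about -0.22 in these data, passing the limit was not always enough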;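 note: slope of raw intensity against log time taken from 70 to 1610 s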); settings: recombinant KvBeta, 4-cyanobenzaldehyde reduction, at 10 µM, stronger effect = higher value
[5] = target: Voltage-gated potassium channel subunit beta-2 (Rattus norvegicus) (UniProt P62483); assay: enhancers of rat Kvbeta2 NADPH turnover – biochemical, NADPH fluorescence, primary screen (AID 623); settings: Recombinant KvBeta, NADPH fluorescence decrease slope, 10 min; at 10 µM; stronger effect = lower value;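 note: fluorescence intensity change per second fitted from 20 to 320 s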
[6] = target: Alpha-2C adrenergic receptor (Homo sapiens) (UniProt P18825); assay: compounds altering alpha2C-coupled GIRK flux – cell-based, HEK293 alpha2C/GIRK1/2, thallium flux, primary screen (AID 624;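 active = fluorescence slope after compound addition differing from the mean of all screened samples at 99.7% confidence, in either direction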;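 note: slope of fluorescence ratio to pre-addition baseline per second over 15 to 24 s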); settings: thallium flux BTC fluorescence, at 10 µM, actives lie on both sides
[7] = blockers of RIG-like receptor reporter activation – cell-based, Sendai virus stimulus, luciferase, 10K MLSCN set, TLR/RLR signaling modifier project, primary screen (AID 602276;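 active = inhibition at or above 50% at 10 µM; inactive = inhibition below 50%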;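 note: firefly luciferase from ISG56 promoter only with Renilla not read in this screen; 0% = Sendai virus plus DMSO and 100% = medium plus DMSO without virus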); settings: HEK293 RL24 IRF3 luciferase reporter, at 10 µM, stronger effect = higher value
[8] = TLR3 IRF3 reporter activation blockers – cell-based, poly I:C stimulus, luciferase, 10K MLSCN set, primary screen (AID 602277;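 active = inhibition of the reporter signal at or above 50%; inactive = inhibition below 50%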); settings: HEK293-TLR3 RL24 IRF3 luciferase reporter, at 10 µM, stronger effect = higher value

Alpha-2C adrenergic receptor (Homo sapiens), sequence (P18825 whole entry, looked up): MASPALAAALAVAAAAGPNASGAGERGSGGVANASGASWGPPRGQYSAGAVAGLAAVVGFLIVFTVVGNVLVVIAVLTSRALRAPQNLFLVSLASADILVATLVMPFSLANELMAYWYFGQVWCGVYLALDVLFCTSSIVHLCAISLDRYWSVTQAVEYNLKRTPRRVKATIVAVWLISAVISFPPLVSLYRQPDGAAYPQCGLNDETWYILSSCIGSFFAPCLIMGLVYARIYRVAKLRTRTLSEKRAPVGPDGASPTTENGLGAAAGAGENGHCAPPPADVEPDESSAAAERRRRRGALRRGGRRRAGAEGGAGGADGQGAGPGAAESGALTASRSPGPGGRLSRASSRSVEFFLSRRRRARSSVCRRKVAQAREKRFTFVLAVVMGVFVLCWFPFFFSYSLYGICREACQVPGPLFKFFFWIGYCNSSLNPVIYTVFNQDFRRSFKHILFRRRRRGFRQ
Voltage-gated potassium channel subunit beta-2 (Rattus norvegicus), sequence (P62483 whole entry, looked up): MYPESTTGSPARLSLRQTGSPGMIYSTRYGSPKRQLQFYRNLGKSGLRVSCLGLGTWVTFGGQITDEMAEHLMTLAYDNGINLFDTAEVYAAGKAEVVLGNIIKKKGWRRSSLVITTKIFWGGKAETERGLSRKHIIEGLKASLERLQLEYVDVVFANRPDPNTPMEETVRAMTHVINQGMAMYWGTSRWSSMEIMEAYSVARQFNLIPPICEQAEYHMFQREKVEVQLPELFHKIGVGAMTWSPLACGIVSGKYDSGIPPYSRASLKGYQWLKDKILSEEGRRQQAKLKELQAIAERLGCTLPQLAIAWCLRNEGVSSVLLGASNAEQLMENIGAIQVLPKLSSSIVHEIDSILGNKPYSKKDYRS

Structure (SMILES) | cell count [1] | inhibition [1] | inhibition of aggregation [2] | nuclei count [2] [%] | inhibition [3] | nuclei count [3] [%] | fluorescence slope [4] | NADPH fluorescence slope [5] | slope [6] | inhibition [7] | inhibition [8]
Cn1c(COc2ccc(Cl)cc2)nnc1SCC(=O)NC1CCCCC1 | 328 | -1.3% (inactive) | 19.6% (inactive) | 91.8 | -90.6% (inactive) | 107 | -0.545 (inactive) | -1.7e-05 (inactive) | 0.00395 (inactive) | -9.58% (inactive) | -7.85% (inactive)
CC(C)NC(=O)CSCc1ccccc1Cl | 350 | 12.5% (inactive) | 6.1% (inactive) | 100 | -0.7% (inactive) | 110 | -0.5 (inactive) | -1.3e-05 (inactive) | 0.00508 (inactive) | 9.82% (inactive) | 0.78% (inactive)
CCOc1cccc(C(=O)N(Cc2ccco2)C2CCS(=O)(=O)C2)c1 (stereo not drawn) | 609 | 9.6% (inactive) | 2.4% (inactive) | 107 | -9.8% (inactive) | 110 | -0.342 (inactive) | -6.1e-05 (inactive) | 0.00467 (inactive) | 11.5% (inactive) | 13.7% (inactive)
CCOc1ccc(NC(=O)C2CC(=O)N(C(C)C)C2)cc1 (stereo not drawn) | 346 | -0.5% (inactive) | 11.8% (inactive) | 91.8 | -32.2% (inactive) | 96.8 | -0.623 (inactive) | 4.4e-05 (inactive) | 0.00445 (inactive) | 11% (inactive) | 12.4% (inactive)
CCCCN(CC)CCCNC(=O)CS(=O)(=O)Cc1nc(-c2cccc(OC)c2)oc1C | 670 | -15.1% (inactive) | -1% (inactive) | 100 | -24.9% (inactive) | 99.7 | -0.354 (inactive) | 4e-05 (inactive) | 0.00399 (inactive) | 2.85% (inactive) | 17.9% (inactive)
COc1cccc(CN2CCN(C(=O)c3ccco3)CC2)c1OC | 513 | 13.6% (inactive) | -4.9% (inactive) | 100 | -347% (inactive) | 128 | -0.595 (inactive) | 1.5e-05 (inactive) | 0.00742 (inactive) | 11.8% (inactive) | 8.85% (inactive)
CCOC(=O)CSc1nc2c(c(-c3ccc(C)o3)c1C#N)CCCC2 | 430 | -4.4% (inactive) | -20.4% (inactive) | 100 | -63.3% (inactive) | 128 | -0.447 (inactive) | -9.4e-05 (inactive) | 0.00861 (inactive) | 10.2% (inactive) | 18.3% (inactive)
O=C(NCc1cccs1)C1CCCN(c2ncccn2)C1 (stereo not drawn) | 404 | -3% (inactive) | 13.4% (inactive) | 96.8 | -10.2% (inactive) | 123 | -0.5 (inactive) | -1.3e-05 (inactive) | 0.00547 (inactive) | 12.7% (inactive) | 9.11% (inactive)
Cc1c(C(=O)OCCOC(C)C)[nH]c2c1C(=O)CC(c1ccco1)C2 (stereo not drawn) | 482 | 18% (inactive) | -3.7% (inactive) | 5.8 | -59.6% (inactive) | 83.1 | -0.553 (inactive) | -3.5e-05 (inactive) | 0.00564 (inactive) | 13.8% (inactive) | 82.1% (active)
COc1ccccc1-c1nc2n(n1)C(c1ccc(Cl)cc1)C(C(N)=O)=C(C)N2 (stereo not drawn) | 313 | 1.8% (inactive) | 4.3% (inactive) | 101 | -37.7% (inactive) | 84.9 | -0.464 (inactive) | 1.5e-05 (inactive) | 0.00608 (inactive) | 11.9% (inactive) | 36.9% (inactive)
COc1ccc(C2CC(c3ccccc3)Nc3nc(NC(=O)c4cccs4)nn32)cc1 (stereo not drawn) | 413 | 1.4% (inactive) | -6.8% (inactive) | 102 | -156% (inactive) | 112 | -0.372 (inactive) | -7.5e-05 (inactive) | 0.00554 (inactive) | 18.4% (inactive) | 25.3% (inactive)
CCOC(=O)c1cnc2c(OC)cccc2c1N1CCN(c2ccc(OC)cc2)CC1 | 158 | -4.9% (inactive) | 16.9% (inactive) | 72.9 | 2.9% (inactive) | 80.4 | -0.577 (inactive) | -4.5e-05 (inactive) | 0.00543 (inactive) | 19.3% (inactive) | 24.8% (inactive)
Cc1cccc(NC(=O)C2CCCN2C(=O)OCC(C)C)c1C (stereo not drawn) | 728 | -6.9% (inactive) | -27.8% (inactive) | 109 | -120% (inactive) | 119 | -0.322 (inactive) | -6.4e-05 (inactive) | 0.00484 (inactive) | 5.88% (inactive) | 14.1% (inactive)
Cc1cccc(OCCCc2c(C)n[nH]c2C)c1 | 348 | 2.2% (inactive) | 7.5% (inactive) | 98.5 | -10% (inactive) | 118 | -0.501 (inactive) | 6.9e-05 (inactive) | 0.00319 (inactive) | -15.1% (inactive) | -15.9% (inactive)
CCOc1ccccc1NC(=O)CN(c1ccc(C)cc1)S(=O)(=O)c1c(C)noc1C | 322 | 2.2% (inactive) | 20.6% (inactive) | 97.9 | 35.2% (inactive) | 64.7 | -0.606 (inactive) | -6.6e-05 (inactive) | 0.00658 (inactive) | 6.02% (inactive) | 28.1% (inactive)
O=c1[nH]cnc2c1nc(SCc1ccccc1)n2C1OC(CO)C(O)C1O (stereo not drawn) | 459 | 14.3% (inactive) | 10.4% (inactive) | 71.9 | -9.9% (inactive) | 110 | -0.597 (inactive) | 1.2e-06 (inactive) | 0.00624 (inactive) | 10.8% (inactive) | 24% (inactive)
Cc1nc2sc(C(c3ccccc3)N3CCN(c4ccccc4F)CC3)c(O)n2n1 (stereo not drawn) | 305 | -1% (inactive) | -6.7% (inactive) | 83.6 | 8.6% (inactive) | 91.8 | -0.437 (inactive) | 0.000106 (inactive) | 0.00618 (inactive) | 5.03% (inactive) | 5.62% (inactive)
CC(=O)c1c(C)nn(C(C)CC(=O)O)c1C (stereo not drawn) | 784 | -12.6% (inactive) | 5.2% (inactive) | 114 | -27.1% (inactive) | 99 | -0.509 (inactive) | -2.6e-05 (inactive) | 0.00713 (inactive) | 8.2% (inactive) | 19.7% (inactive)
CCOC(=O)N1CCN(C(=O)CSc2nnc(COc3ccccc3)o2)CC1 | 596 | 4.7% (inactive) | -3.5% (inactive) | 105 | -3.6% (inactive) | 112 | -0.565 (inactive) | 1.8e-05 (inactive) | 0.00595 (inactive) | -13.9% (inactive) | 10.1% (inactive)
c1ccc2c(c1)CC(N1CCCCC1)c1ccccc1N2 (stereo not drawn) | 631 | -6.3% (inactive) | 10.2% (inactive) | 107 | -26.5% (inactive) | 83.5 | -0.41 (inactive) | -0.000142 (inactive) | 0.00466 (inactive) | 10.1% (inactive) | 24.1% (inactive)
O=C(O)C1CCCCC1C(=O)NCCc1ccccc1 (stereo not drawn) | 350 | 4.6% (inactive) | 14.3% (inactive) | 99.3 | -165% (inactive) | 103 | -0.535 (inactive) | -5.8e-05 (inactive) | 0.00513 (inactive) | -15.8% (inactive) | -11.5% (inactive)
O=C(NC1CCCc2ccccc21)C1CCN(c2nnc(-n3cccc3)s2)CC1 (stereo not drawn) | 686 | -6% (inactive) | -12.1% (inactive) | 116 | -65.3% (inactive) | 114 | -0.583 (inactive) | -3e-05 (inactive) | 0.00726 (inactive) | 7.01% (inactive) | 18.7% (inactive)
CCNCC(O)COCC(O)CNCC (stereo not drawn) | 493 | -5.5% (inactive) | -14.4% (inactive) | 84.2 | 4.5% (inactive) | 117 | -0.256 (inactive) | 8.5e-06 (inactive) | 0.0061 (inactive) | 13.1% (inactive) | 21.4% (inactive)
COc1ccccc1-c1nnc(SCc2ccccn2)n1C | 307 | 7.6% (inactive) | -5.8% (inactive) | 97.6 | -25.6% (inactive) | 104 | -0.581 (inactive) | 0.000106 (inactive) | 0.0056 (inactive) | -14.7% (inactive) | -10.3% (inactive)
CCOC(=O)c1cc2c(=O)n3cccc(C)c3nc2n(CCOC)c1=NC(=O)c1ccncc1 | 397 | -0.2% (inactive) | -15.8% (inactive) | 100 | -4.6% (inactive) | 96.5 | -0.346 (inactive) | -4.3e-05 (inactive) | 0.00713 (inactive) | 16.8% (inactive) | 12.5% (inactive)
Cc1ccc(N=Cc2ccc[nH]2)c(O)c1 | 438 | 4.9% (inactive) | 18.3% (inactive) | 108 | 7% (inactive) | 112 | -0.373 (inactive) | -2.1e-06 (inactive) | 0.0076 (inactive) | -10% (inactive) | -22.4% (inactive)
CC(C)CNc1oc(-c2ccc(F)cc2)nc1C#N | 696 | -2.9% (inactive) | -21% (inactive) | 108 | -41.9% (inactive) | 118 | -0.543 (inactive) | -5e-06 (inactive) | 0.00664 (inactive) | -4.19% (inactive) | 2.46% (inactive)
CC1(C)CC(=O)C=C(Nc2ccc(OCC(F)(F)C(F)F)cc2)C1 | 362 | -0.3% (inactive) | -25.2% (inactive) | 110 | -43% (inactive) | 116 | -0.324 (inactive) | -1.5e-05 (inactive) | 0.00531 (inactive) | -8.49% (inactive) | -18.3% (inactive)
